Measured values reported in PubChem BioAssay AID624387 (National Center for Advancing Translational Sciences (NCATS), 2012).

molecular target: Pyruvate kinase PKM (Homo sapiens) (UniProt P14618); assay: qHTS for Activators of Human Muscle Isoform 2 Pyruvate Kinase: Extended Characterization using M1 for Probe 2; settings: purified hPK-M1, Kinase-Glo ATP luminescence, 1 h; series mostly up to 57.7 µM; activity change, positive = activation: at the top concentration
Description: Human pyruvate kinase muscle isoform 1 (hPK-M1) enzyme was supplied as a highly purified (>95% pure) preparation from Harvard Medical School and assayed for its ability to generate ATP from ADP using phosphoenolpyruvate (PEP) as a substrate. ATP generation was detected in a coupled reaction by luciferase-mediated luminescence, an ATP-dependent process. Pyruvate kinase substrates, PEP and ADP, were present in the assay at Km and approximately 10-fold below Km respectively. The enzyme was assayed at an intermediate level of activity to screen for both inhibitors and activators. NIH Chemical Genomics Center [NCGC] NIH Molecular Libraries Probe Centers Network [MLPCN] MLPCN Grant: MH085679 Assay Submitter (PI): Matthew G. Vander Heiden, Harvard Medical School
Three uL of substrate mix (at r.t.) in assay buffer (50 mM Imidazole pH7.2, 50 mM KCl, 7 mM MgCl2, 0.01% Tween 20, 0.05% BSA) was dispensed into white solid bottom 1,536 well microtiter plates so that the final concentrations of substrates in the assay were 0.1 mM ADP and 0.5 mM PEP. 23 nL of compound were delivered by a pin tool and 1 uL of enzyme mix (final concentration of 1 nM) in assay buffer (4 degree Celsius) was added. Plates were incubated at room temperature for 1 hour. Two uL of detection mix (Kinase-Glo, Promega; at 4 degree Celsius protected from light) was added and luminescence read by a ViewLux (Perkin Elmer) at 1 second exposure/plate. Data were normalized to the uninhibited (row 31). Additionally, a no enzyme and 5-fold enzyme control was dispensed in row 32, split equally between the two conditions.

Sequence of Pyruvate kinase PKM (Homo sapiens) (P14618 whole entry, looked up, canonical isoform): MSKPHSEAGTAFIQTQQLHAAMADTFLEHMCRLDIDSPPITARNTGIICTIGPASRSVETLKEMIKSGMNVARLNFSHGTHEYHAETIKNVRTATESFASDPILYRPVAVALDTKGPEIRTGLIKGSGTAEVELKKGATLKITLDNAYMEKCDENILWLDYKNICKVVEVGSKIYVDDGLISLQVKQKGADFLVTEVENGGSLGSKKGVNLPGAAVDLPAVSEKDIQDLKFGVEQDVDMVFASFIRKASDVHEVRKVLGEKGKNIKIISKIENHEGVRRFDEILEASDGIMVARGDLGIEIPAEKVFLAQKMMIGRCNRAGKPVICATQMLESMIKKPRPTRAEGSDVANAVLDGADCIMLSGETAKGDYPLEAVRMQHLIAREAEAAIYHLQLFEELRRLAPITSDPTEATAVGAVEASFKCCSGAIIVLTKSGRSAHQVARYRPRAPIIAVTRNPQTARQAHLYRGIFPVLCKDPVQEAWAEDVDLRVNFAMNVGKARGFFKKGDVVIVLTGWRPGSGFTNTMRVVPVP

Activity change, positive = activation, inactive:
Cn1c2cc(S(C)=O)sc2c2cnn(Cc3cccc(N)c3)c(=O)c21 (stereo not given) 1.03%
O=S(=O)(c1ccc2c(c1)OCCO2)N1CCN(S(=O)(=O)c2c(F)cccc2F)CC1 -3.2%
Nc1cccc(S(=O)(=O)N2CCCN(S(=O)(=O)c3ccc4c(c3)OCCO4)CC2)c1 6.24%
COc1cccc(Cn2ncc3c4sc(S(C)=O)cc4n(C)c3c2=O)c1 (stereo not given) -3.35%
Cc1ccc(NS(=O)(=O)c2ccc3c(c2)CCC(=O)N3)cc1C 7.13%
